Data from PubChem BioAssay AID651640 (Broad Institute, 2012).
Out of some 350,000 compounds screened, about 6,000 (1.7%) were called active. About 5% were inconclusive and are not listed. Rule as the data show it: active = CPE inhibition above about 20% (passing the limit was not always enough); inconclusive = no clear call, values can overlap the other calls; tested in BHK-21 cells. The full list was thinned out, with actives kept by preference.

assay: inhibitors of DENV2 cytopathic effect, primary screen, cell-based, plate reader, single concentration (AID 651640); conditions: DENV2-infected cells, cytopathic effect rescue, at 9.99 µM, hits give high values;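 also: 0% = median of neutral control wells and 100% = median of positive control wells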

CPE inhibition, active:
COc1cc([C@H](Cc2ccccc2)NC(C)=O)oc(=O)c1 23.5%
C[C@H](CO)N1C[C@H](C)[C@@H](CN(C)S(=O)(=O)c2cn(C)cn2)OCCCC[C@H](C)Oc2ccc(NC(=O)Cc3ccccc3)cc2C1=O 123%
COc1ccc(CNC(=O)C2CC(c3ccc(C(F)(F)F)cc3)=NO2)cc1 (stereo not given) 87.8%
CCOC(=O)[C@]12CCCC=C1N(Cc1ccc3c(c1)OCO3)C(=O)[C@H](CC(=O)NCc1cccs1)C2 66.5%
CCCC/C=C/c1cccc2nncn12 28.7%
Cc1cccc([C@@H]2[C@@H]3C(=O)N(C)C(=O)[C@@H]3[C@@H]3C(=O)Nc4ccccc4C(=O)N23)c1 30.1%
COc1ccc(-n2nc3c(c2NC(=O)Cc2cccc(C)c2)CS(=O)C3)cc1 (stereo not given) 99.5%
CCN(CC(=O)NCC(=O)Nc1cccc(C)c1C)Cc1ccccc1 61.4%
C[C@@H]1CN([C@H](C)CO)C(=O)c2cc(N(C)C)ccc2O[C@@H]1CN(C)S(=O)(=O)c1cn(C)cn1 70.9%
CC(C)NC(=O)N1[C@@H]2c3ccc(-c4ccc(F)cc4)c(=O)n3C[C@@H]2[C@@H](CO)[C@@H]1C(=O)N1CCOCC1 69.3%
CN1C[C@H]2[C@@H](c3ccccc31)[C@@H](CO)N2C(=O)Nc1ccccc1 58.5%
C[C@@H]1CN([C@@H](C)CO)C(=O)c2cc(NC(=O)Cc3ccccc3)ccc2O[C@H]1CN(C)CC1CC1 31.5%
O=C(/C=C(O)/C=C/c1ccc(O)cc1)/C=C/c1ccc(O)cc1 61.1%
Cc1cc(C)c(-c2c(O)c3ccccc3n(C)c2=O)c(C)c1 72%
CNS(=O)(=O)c1cccc(C(=O)OCC(=O)N2c3ccccc3NC(=O)C2(C)C)c1 28.3%
COc1ccc2c3c(n(C)c2c1)[C@H](CO)N(CC1CCCCC1)CC31CCN(Cc2nccs2)CC1 22.7%

CPE inhibition, inactive:
C[C@@H]1CN([C@@H](C)CO)C(=O)c2cc(C3=CCCC3)cnc2O[C@H]1CN(C)C(=O)c1ccccn1 1.01%
C[C@H]1CN([C@@H](C)CO)S(=O)(=O)c2ccc(C3=CCCC3)cc2O[C@H]1CN(C)C(=O)Nc1ccc2c(c1)OCO2 -1.69%
CC(C)NC(=O)N[C@H]1CC[C@H](CC(=O)NC2Cc3ccccc3C2)O[C@H]1CO -2.08%
N#C[C@H]1[C@@H](c2ccccc2C2=CCCC2)[C@H](CO)N1C(=O)c1cccc(F)c1 19.5%
CCOC(=O)/C=C/c1ccccc1O -9.35%
COC(=O)[C@]12C[C@H](CC(=O)NCc3ccc(C)o3)C(=O)N(CCC3=CCCCC3)C1=C[C@H](C(C)(C)C)O[C@@H]2C 13.9%
O=C(c1ccccc1F)N1C[C@H]2[C@@H](c3ccccc31)[C@@H](CO)N2C(=O)c1ccc(F)cc1 -13.2%
C[C@H]1CN([C@@H](C)CO)C(=O)c2cc(Br)cnc2O[C@H]1CN(C)CC1CCCC1 7.93%
O=C(c1cccnc1)N1CC[C@H]2[C@H](CO)Nc3ccc(-c4ccc(F)cc4)cc3[C@H]21 1.83%
C[C@H](CO)N1C[C@H](C)[C@@H](CN(C)C(=O)Nc2ccnc(N3CCOCC3)c2)OCc2ccccc2-c2c(n(C)c3ccccc23)C1=O -11.2%
CC(=O)N1[C@H](CN(C)S(=O)(=O)c2ccccc2)[C@H](c2ccccc2)[C@@H]1CO 15.4%
COc1ccc(S(=O)(=O)N[C@@H]2CC[C@H](CC(=O)N3CCc4ccccc4C3)O[C@H]2CO)cc1 2.67%
COc1ccc(/C=C/C(=O)c2c(O)cc(OC)cc2OC)cc1 -8.14%
CC1(C)CC(=O)C=C(c2ccc(Cl)c(C(F)(F)F)c2)C1 1.16%
COC(=O)C1=C(C)N(Cc2ccc(C(F)(F)F)cc2)C(=NCc2ccccc2)NC1c1ccccc1C(F)(F)F (stereo not given) 16%
O=C(COc1ccc2c3c(c(=O)oc2c1)CCCC3)NCC(O)c1ccccc1 (stereo not given) 3.96%
CCO[C@H]1OC(C(=O)Nc2ccccc2)=C[C@@H](C2CC2)[C@@H]1CCCO -12.3%
O=C(C[C@H]1CC[C@@H]2[C@H](COC[C@H](O)CN2S(=O)(=O)c2ccc(F)cc2)O1)NCCN1CCCCC1 -7.98%
O=C(CSc1nc2ccccc2c(=O)n1-c1ccc(F)cc1)NC1CC1 -10.2%
C[C@@H]1CCCCO[C@@H](CN(C)Cc2ccc(C(=O)O)cc2)[C@H](C)CN([C@@H](C)CO)C(=O)c2cc(NC(=O)Nc3ccc(C(F)(F)F)cc3)ccc2O1 17.1%
Cc1ccc(S(=O)(=O)NCC[C@@H]2CC[C@H](NC(=O)CC3CC3)[C@H](CO)O2)cc1 -2.24%
COc1ccccc1-c1ccc2n(c1=O)C[C@H]1[C@H](CO)[C@@H](C(=O)N[C@@H](C)c3ccccc3)[C@@H]2N1C -8.56%
S=C(Nc1ccc(Cl)cc1Cl)N1CCCC1 -8.93%
O=C(CN1CCOCC1)N1CCCCN2[C@H](CO)[C@H](c3ccc(-c4ccccc4)cc3)[C@@H]2C1 6.44%
CC(C)NC(=O)N(C)C[C@H]1Oc2ncc(-c3cccc(C#N)c3)cc2C(=O)N([C@@H](C)CO)C[C@H]1C 1.79%
N#C[C@@H]1[C@@H](c2ccc(-c3ccccc3F)cc2)[C@@H](CO)N1C(=O)c1ccccn1 -0.879%
COC(=O)[C@@H]1[C@@H](CO)[C@@H]2Cn3c(ccc(-c4ccccc4F)c3=O)[C@@H]2N1CC1CCOCC1 -7.38%
CC(C)NC(=O)Nc1ccc2c(c1)C(=O)N(C)[C@H]1CC[C@H](CC(=O)NCC3CCCCC3)O[C@@H]1CO2 -11%
CC(C)NC(=O)N(C)C[C@H]1OCCCC[C@H](C)Oc2ccc(NC(=O)CCC(F)(F)F)cc2C(=O)N([C@H](C)CO)C[C@H]1C 7.36%
Cc1noc(C)c1NC(=O)Nc1ccc2c(c1)C(=O)N([C@H](C)CO)C[C@H](C)[C@H](CN(C)C(=O)C1CCCCC1)OCCCC[C@@H](C)O2 -8%
COCC(=O)N1CC2(C1)CN(Cc1ccccc1F)[C@@H](CO)c1[nH]c3cc(OC)ccc3c12 11.2%
O=C(Nc1cccc(Cl)c1)N1C[C@@H]2[C@H](c3ccccc31)[C@H](CO)N2Cc1ccncc1 -4.1%
COc1cccc(CNC(=O)C[C@H]2CC[C@@H](NC(C)=O)[C@@H](CO)O2)c1 -0.331%
O=C(C[C@H]1CC[C@@H](NC(=O)Nc2ccc(F)cc2)[C@H](CO)O1)NCc1cccc(F)c1 1.45%
CO[C@@H]1CN(C)C(=O)c2cc(NC(=O)c3cnccn3)ccc2OC[C@@H](C)N(CC2CC2)C[C@H]1C -5.97%
N#C[C@H]1[C@@H](c2ccccc2-c2ccccc2F)[C@@H](CO)N1C(=O)C1CCC1 -1.39%
Cc1noc(C)c1S(=O)(=O)N(C)C[C@@H]1OCCCC[C@H](C)Oc2ccc(NC(=O)NC3CCCCC3)cc2C(=O)N([C@@H](C)CO)C[C@H]1C -11.4%
COCC(=O)N(C)C[C@@H]1Oc2ncc(C#C[C@H](C)O)cc2C(=O)N([C@@H](C)CO)C[C@@H]1C -2.59%
CCC1(CC)NC(=O)N(Cc2nc3ccccc3s2)C1=O -2.84%
COc1ccccc1C#Cc1ccc([C@H]2[C@H](CO)N3CCCCN(C(=O)C4CCC4)C[C@@H]23)cc1 -8.41%
COC(=O)[C@]12C[C@H](CC(=O)NCCCCc3ccccc3)C(=O)N(Cc3ccc4c(c3)OCO4)C1=C[C@H](C(C)(C)C)O[C@@H]2C 1.32%
O=C(NCc1ccccc1Cl)[C@H]1[C@H](CO)[C@H]2Cn3c(cccc3=O)[C@H]2N1C(=O)C1CCC1 -3.74%
CC(C)C[C@H](NC(=O)CC1CCCC1)C(=O)N1CCC[C@H]1C(=O)NCc1ccccc1 -0.111%
O=C(C[C@H]1CC[C@H](NC(=O)CCN2CCCCC2)[C@@H](CO)O1)Nc1ccccc1 -7.71%
C[C@H]1CCCCO[C@H](CN(C)S(=O)(=O)c2ccc(F)cc2)[C@@H](C)CN([C@@H](C)CO)C(=O)c2cc(NS(=O)(=O)c3cn(C)cn3)ccc2O1 12.6%
CO[C@H]1CN(C)C(=O)c2ccc(NS(C)(=O)=O)cc2OC[C@H](C)N(C(=O)C2CCC2)C[C@H]1C -2.45%
COc1cccc(-c2ccc([C@H]3[C@H](CO)N4CCCCN(S(=O)(=O)c5cccs5)C[C@@H]34)cc2)c1 -2.61%
COc1ccc(CN(C)C[C@@H]2Oc3ccc(NC(=O)Nc4ccc(F)cc4)cc3CC(=O)N([C@@H](C)CO)C[C@H]2C)cc1 2.99%
COc1ccc(N2CCN(C(=O)c3cccs3)CC2)cc1 5.45%
CCCC#Cc1ccc([C@@H]2[C@@H](CO)N3C(=O)CN(C(=O)c4ccncc4)C[C@@H]23)cc1 0.156%
C[C@H]1CN([C@@H](C)CO)C(=O)c2cc(C#Cc3ccc(F)cc3)cnc2O[C@@H]1CN(C)C(=O)Nc1ccc(F)cc1 -4.85%
CN(C)C(=O)c1cccc(-c2ccc([C@H]3[C@H](CO)N4C(=O)CN(C(=O)Cc5ccccc5)C[C@@H]34)cc2)c1 4.14%
C[C@@H]1CN([C@H](C)CO)C(=O)c2cc(NC(=O)Nc3ccc4c(c3)OCO4)ccc2O[C@@H](C)CCCCO[C@@H]1CN(C)Cc1ccc2c(c1)OCO2 -24.7%
CCOC(=O)C1=CC[C@@H](c2ccccc2)N(S(=O)(=O)c2ccc(C)cc2)[C@H]1c1cccc(OC)c1 -3.53%
C[C@H]1CCCCO[C@@H](CN(C)Cc2ccc(C(F)(F)F)cc2)[C@@H](C)CN([C@@H](C)CO)C(=O)c2cc(NC(=O)Nc3ccccc3)ccc2O1 -2.84%
C[C@@H]1CN([C@H](C)CO)C(=O)c2cc(NC(=O)c3ccccc3)ccc2O[C@@H](C)CCCCO[C@H]1CN(C)S(=O)(=O)c1ccccc1 -7.35%
O=C(NC1CCCCC1)C1CC(=O)N(CCc2ccccc2)C1 (stereo not given) -1.18%
C[C@H](CO)N1C[C@H](C)[C@H](CN(C)Cc2ccc(-c3ccccc3)cc2)Oc2ccc(NS(=O)(=O)c3ccccc3)cc2C1=O 0.672%
CCC(=O)Nc1ccc2c(c1)nc(CCN1CCN(c3ccccn3)CC1)n2C 0.997%
